Source: the supplement of paper PMC8975748
Where a name gives a salt, the structure may show the parent alone. ± gives the standard deviation of the averaged measurements.

Columns and labels:
[1] = system: Saccharomyces cerevisiae BY4741 SeMeCo community; assay: mean cell size (pixel area) (pixels); higher = larger cells; conditions: 10 µM; 24 h; SM minimal medium
How it was run: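 In this assay, mean cell pixel area per well was obtained from automated confocal images of paraformaldehyde-fixed yeast analysed in Harmony. The cells were a Saccharomyces cerevisiae BY4741 community with four plasmids, each complementing one auxotrophy and carrying a fluorescent marker, grown for 24 h in SM medium with drug at a final 10 µM in 384-well plates. Values are averaged across 3 replicates. Same SeMeCo high-content imaging drug screen: Selleck FDA-approved drugs at 10 µM, 24 h in SM medium, 384-well plates, 3 replicates.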

[2] = system: Saccharomyces cerevisiae BY4741 SeMeCo community; assay: z-score of subpopulation abundance vs DMSO median, subpopulation auxotrophic for M; higher = larger share of this subpopulation than in DMSO controls; conditions: 10 µM; 24 h; SM minimal medium; subpopulation (auxotrophy): M
How it was run: (§1)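 Cells of a Saccharomyces cerevisiae BY4741 community, carrying four plasmids that each restored one auxotrophy and encoded a distinct fluorescent protein, were pre-grown overnight to OD600 1.0 and diluted to 0.3. A 70 µl volume was added to 384-well plates acoustically predosed with library drugs (10 µM final) and grown 24 h in minimal SM medium. After paraformaldehyde fixation, automated confocal microscopy was used, with single-auxotroph fluorescent strains for thresholds and autofluorescence correction. The abundance of each subpopulation was scored as a z-score against the vehicle-well median.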

[3] = system: Saccharomyces cerevisiae BY4741 SeMeCo community; assay: z-score of subpopulation abundance vs DMSO median, subpopulation auxotrophic for L; higher = larger share of this subpopulation than in DMSO controls; conditions: 10 µM; 24 h; SM minimal medium; subpopulation (auxotrophy): L
How it was run: as §1

[4] = system: Saccharomyces cerevisiae BY4741 SeMeCo community; assay: z-score of subpopulation abundance vs DMSO median, subpopulation auxotrophic for U; higher = larger share of this subpopulation than in DMSO controls; conditions: 10 µM; 24 h; SM minimal medium; subpopulation (auxotrophy): U
How it was run: as §1

[5] = system: Saccharomyces cerevisiae BY4741 SeMeCo community; assay: z-score of subpopulation abundance vs DMSO median, subpopulation auxotrophic for H; higher = larger share of this subpopulation than in DMSO controls; conditions: 10 µM; 24 h; SM minimal medium; subpopulation (auxotrophy): H
How it was run: as §1

[6] = system: Saccharomyces cerevisiae BY4741 SeMeCo community; assay: z-score of subpopulation abundance vs DMSO median, subpopulation auxotrophic for LU; higher = larger share of this subpopulation than in DMSO controls; conditions: 10 µM; 24 h; SM minimal medium; subpopulation (auxotrophy): LU
How it was run: as §1

[7] = system: Saccharomyces cerevisiae BY4741 SeMeCo community; assay: z-score of subpopulation abundance vs DMSO median, subpopulation auxotrophic for LM; higher = larger share of this subpopulation than in DMSO controls; conditions: 10 µM; 24 h; SM minimal medium; subpopulation (auxotrophy): LM
How it was run: as §1

[8] = system: Saccharomyces cerevisiae BY4741 SeMeCo community; assay: z-score of subpopulation abundance vs DMSO median, subpopulation auxotrophic for HM; higher = larger share of this subpopulation than in DMSO controls; conditions: 10 µM; 24 h; SM minimal medium; subpopulation (auxotrophy): HM
How it was run: as §1

[9] = system: Saccharomyces cerevisiae BY4741 SeMeCo community; assay: z-score of subpopulation abundance vs DMSO median, subpopulation auxotrophic for HU; higher = larger share of this subpopulation than in DMSO controls; conditions: 10 µM; 24 h; SM minimal medium; subpopulation (auxotrophy): HU
How it was run: as §1

[10] = system: Saccharomyces cerevisiae BY4741 SeMeCo community; assay: z-score of subpopulation abundance vs DMSO median, subpopulation auxotrophic for UM; higher = larger share of this subpopulation than in DMSO controls; conditions: 10 µM; 24 h; SM minimal medium; subpopulation (auxotrophy): UM
How it was run: as §1

[11] = system: Saccharomyces cerevisiae BY4741 SeMeCo community; assay: z-score of subpopulation abundance vs DMSO median, subpopulation auxotrophic for HL; higher = larger share of this subpopulation than in DMSO controls; conditions: 10 µM; 24 h; SM minimal medium; subpopulation (auxotrophy): HL
How it was run: as §1

[12] = system: Saccharomyces cerevisiae BY4741 SeMeCo community; assay: z-score of subpopulation abundance vs DMSO median, subpopulation auxotrophic for HLU; higher = larger share of this subpopulation than in DMSO controls; conditions: 10 µM; 24 h; SM minimal medium; subpopulation (auxotrophy): HLU
How it was run: as §1

[13] = system: Saccharomyces cerevisiae BY4741 SeMeCo community; assay: z-score of subpopulation abundance vs DMSO median, subpopulation auxotrophic for HLM; higher = larger share of this subpopulation than in DMSO controls; conditions: 10 µM; 24 h; SM minimal medium; subpopulation (auxotrophy): HLM
How it was run: as §1

[14] = system: Saccharomyces cerevisiae BY4741 SeMeCo community; assay: z-score of subpopulation abundance vs DMSO median, subpopulation auxotrophic for HUM; higher = larger share of this subpopulation than in DMSO controls; conditions: 10 µM; 24 h; SM minimal medium; subpopulation (auxotrophy): HUM
How it was run: as §1

[15] = system: Saccharomyces cerevisiae BY4741 SeMeCo community; assay: z-score of subpopulation abundance vs DMSO median, subpopulation auxotrophic for LUM; higher = larger share of this subpopulation than in DMSO controls; conditions: 10 µM; 24 h; SM minimal medium; subpopulation (auxotrophy): LUM
How it was run: as §1

[16] = system: Saccharomyces cerevisiae BY4741 SeMeCo community; assay: z-score of subpopulation abundance vs DMSO median, subpopulation auxotrophic for HLUM; higher = larger share of this subpopulation than in DMSO controls; conditions: 10 µM; 24 h; SM minimal medium; subpopulation (auxotrophy): HLUM
How it was run: as §1

[17] = system: Saccharomyces cerevisiae BY4741 SeMeCo community; assay: z-score of prototroph abundance vs DMSO median; higher = larger share of this subpopulation than in DMSO controls; conditions: 10 µM; 24 h; SM minimal medium; subpopulation (auxotrophy): Prototroph
How it was run: as §1

SMILES | mean cell size [1] | z-score of subpopulation abundance [2] | z-score of subpopulation abundance [3] | z-score of subpopulation abundance [4] | z-score of subpopulation abundance [5] | z-score of subpopulation abundance [6] | z-score of subpopulation abundance [7] | z-score of subpopulation abundance [8] | z-score of subpopulation abundance [9] | z-score of subpopulation abundance [10] | z-score of subpopulation abundance [11] | z-score of subpopulation abundance [12] | z-score of subpopulation abundance [13] | z-score of subpopulation abundance [14] | z-score of subpopulation abundance [15] | z-score of subpopulation abundance [16] | z-score of prototroph abundance [17]
Nc1c(CC(=O)O)cccc1C(=O)c1ccc(Br)cc1 [Bromfenac Sodium] | 12.5 ± 0.043 | 0.38 | -0.45 | 0.73 | -0.02 | -0.11 | -0.28 | -0.15 | 0.19 | 0.59 | -0.68 | -0.92 | -0.09 | 0.05 | 0.39 | 0.3 | 
CN(C)CCCN1c2ccccc2Sc2ccccc21 [Promazine hydrochloride] | 12.5 ± 0.15 | 0.15 | -0.38 | 0.34 |  | 0.52 | -0.08 | -0.18 | -0.69 |  | -0.82 | 0.06 | 0.41 | 0.07 | 0.25 | 0.6 | 0.19
CC1(C)S[C@@H]2[C@H](NC(=O)C(c3ccccc3)S(=O)(=O)O)C(=O)N2[C@H]1C(=O)O (stereo partly specified) [Sulbenicillin Sodium] | 12.35 ± 0.08 | 0.41 | -0.32 | 1.09 | 1.2 | 1.06 | -0.34 | -0.06 | 0.51 | 1.5 | 0.63 | 0.86 | 3.16 | 0.43 | 0.65 | 1.16 | -0.72
CONC(=O)Nc1ccc(-c2sc3c(c2CN(C)C)c(=O)n(-c2ccc(OC)nn2)c(=O)n3Cc2c(F)cccc2F)cc1 [Relugolix] | 12.2 ± 0.23 | -1.52 | 0.15 | 0.32 | 0.68 | -0.09 | -0.08 | -0.86 | 0.09 | -0.12 | -0.26 | 0.32 | -0.07 | -0.45 | 0.11 | 0.58 | 0.18
COc1nc2ccc(Br)cc2cc1[C@@H](c1ccccc1)[C@@](O)(CCN(C)C)c1cccc2ccccc12 [Bedaquiline fumarate] | 11.2 ± 0.16 | -0.55 | -0.13 | 0.97 | 1.1 | 0.86 | 0.49 | 0.33 | 1.44 | 4.1 |  | 0.68 | -0.14 | 1.74 | 3.68 | 1.29 | -1.58
C[N+]1(C)CCC(OC(=O)C(O)(c2ccccc2)C2CCCC2)C1 (stereo unspecified) [Glycopyrrolate] | 12.32 ± 0.11 | 0.07 | -0.73 | 1.42 | -0.58 | 0.76 | -0.6 | -0.21 | 0.57 | 1.58 | -0.5 | -0.14 | 0.17 | 0.23 | 0.56 | -0.01 | 
Cc1cc(C)nc(O)n1.O=C(Nc1ccc([N+](=O)[O-])cc1)Nc1ccc([N+](=O)[O-])cc1 [Nicarbazin] | 12.4 ± 0.18 | -0.21 | -0.96 | 0.5 | -0.25 | 0.22 | -1.07 | -0.62 | -0.22 | -0.4 | -1.2 | -0.28 | -0.49 | -0.86 | -0.52 | -0.56 | 0.74
CCCOc1ccc(C(=O)OCCN(CC)CC)cc1N [Proparacaine HCl] | 12.56 ± 0.068 | -0.55 | 0.26 | 0.18 | -0.4 | 0.25 | -0.38 | -0.65 | -0.31 |  | -0.68 | -0.61 | -0.35 | -0.66 | -0.49 | -0.51 | 0.46
C[N+]1(C)[C@@H]2CC[C@H]1C[C@@H](OC(=O)C(O)c1ccccc1)C2 (stereo partly specified) [Homatropine Methylbromide] | 12.4 ± 0.32 | -0.38 | -0.63 | 0.46 | -1.04 | 0.06 | -1 | -0.7 | 0.05 | 0.8 | -0.55 | 0 | -0.66 | 0.4 | -0.14 | -0.38 | 0.29
CC[C@H](C)C(=O)O[C@H]1C[C@H](O)C=C2C=C[C@H](C)[C@H](CC[C@@H](O)C[C@@H](O)CC(=O)O)[C@H]21 [Pravastatin sodium] | 12.3 ± 0.26 | 0.01 | 2.2 | -0.09 | 0.31 | 1.81 | 1.93 | 0.12 | 0.26 | 0.47 |  | -0.65 | 0.62 | -0.32 | 0.57 | 2.71 | -0.86
CCCCCCCCCCCCCCCCOP(=O)([O-])OCC[N+](C)(C)C [Miltefosine] | 7.76 ± 0.26 | -7.93 | -5.76 | -5.15 | -10.2 | 7.16 | -4.09 | 0.26 | 1.54 | 31.2 | 3.75 | 0.88 | 15.6 | 142 | 20.4 | 161 | -22.6
CCn1cc(C(=O)O)c(=O)c2ccc(C)nc21 [Nalidixic acid] | 11.87 ± 0.1 | -1.04 | 1.23 | -0.51 | -0.95 | -0.49 | 0.23 | -1.62 | -0.52 | -1.42 |  | -0.15 | -0.21 | -1.86 |  | -0.59 | 1.23
CC(C)c1c(C(=O)Nc2ccccc2)c(-c2ccccc2)c(-c2ccc(F)cc2)n1CC[C@@H](O)C[C@@H](O)CC(=O)O [Atorvastatin Calcium] | 12 ± 0.14 | 0.46 | 0.91 | 0.01 | 7.9 | 2.65 | 2.22 | 9.85 | 7.9 | 4.62 | 6.43 | 8.01 | 9.32 | 7.67 |  | 4.28 | -7.41
CCCc1nn(C)c2c(=O)[nH]c(-c3cc(S(=O)(=O)N4CCN(C)CC4)ccc3OCC)nc12 [Sildenafil Citrate] | 12.4 ± 0.22 | 0.03 | -0.61 | 0.43 | -0.22 | 0.51 | -0.26 | 0.01 | -0.23 | 0.49 |  | 0.14 | -0.32 | -0.06 | -0.09 | -0.32 | 
